Experimental findings from ChEMBL document CHEMBL4296182, “CO-ADD screening of NIH NCI Diversity Set V” are described below.

For one test, the system named is Staphylococcus aureus. Put plainly: Antibacterial activity against Staphylococcus aureus MRSA ATCC 43300 (CO-ADD:GP_020); MIC in CAMBH media using NBS plates, by Resazurin F(560/590). The conditions noted are these: Concentration 20 uM, ASSAY_TEST Inhibition of Bacterial Growth, detection method Resazurin, Fluorescence (ex560/em590), MEDIA CAMHB, plate type 384well, CORNING #3640, time 18 hr. In kind it is functional.

The test system of another test is Acinetobacter baumannii. The test can be described thus: Antibacterial activity against Acinetobacter baumannii ATCC 19606 (CO-ADD:GN_034); MIC in CAMBH media using NBS plates, by Resazurin F(560/590). It is filed as functional. The conditions noted are these: Concentration 20 uM, ASSAY_TEST Inhibition of Bacterial Growth, detection method Resazurin, Fluorescence (ex560/em590), MEDIA CAMHB, plate type 384well, CORNING #3640, time 18 hr. (Resazurin is reduced to fluorescent resorufin, in cell work by metabolically active cells.)

The next test has as its system Escherichia coli. The test can be described thus: Antibacterial activity against Escherichia coli ATCC 25922 (CO-ADD:GN_001); MIC in CAMBH media using NBS plates, by Resazurin F(560/590). In kind it is functional. The conditions noted are these: Concentration 20 uM, ASSAY_TEST Inhibition of Bacterial Growth, detection method Resazurin, Fluorescence (ex560/em590), MEDIA CAMHB, plate type 384well, CORNING #3640, time 18 hr.

Another test concerns Klebsiella pneumoniae. The conditions noted are these: Concentration 20 uM; ASSAY_TEST Inhibition of Bacterial Growth; detection method Absorption (OD600); MEDIA CAMHB; plate type 384well; NBS; CORNING #3640; time 18 hr.
A further test has as its system Candida albicans. The conditions noted are these: 20 µM.
The test system of a further test is Cryptococcus neoformans. The conditions noted are these: Concentration 20 uM; ASSAY_TEST Inhibition of Fungal Growth; detection method Resazurin; Absorption (OD600-OD570); plate type 384well; NBS; CORNING #3640.

For part of these data: Measured potencies and affinities stand elsewhere.

One may read the Inhibition as the drop in the measured response relative to a control, in per cent. As for `CCOC(=O)c1nnsc1-c1ccc(-c2snnc2C(=O)OCC)cc1`, the Inhibition with Staphylococcus aureus was 4.36%; in the test with Acinetobacter baumannii, 3.04%; in the test on Escherichia coli it was -11.2%; in the test with Klebsiella pneumoniae, 29.27%; in the test on Candida albicans, 6.68%; in the test on Cryptococcus neoformans, -3.34%.

As to `Cc1cc(NC(=O)Nc2cc(F)ccc2F)no1`, the Inhibition was -1.77% in the test with Staphylococcus aureus; -0.21% in the test with Acinetobacter baumannii; 10.41% in the test on Escherichia coli; 7.53% with Klebsiella pneumoniae; 2.67% with Candida albicans; -5.29% with Cryptococcus neoformans.

Turning to `O=C(Nc1ccc(Br)c2ccccc12)c1ccc2ccccc2c1O`, the Inhibition in the test with Staphylococcus aureus was 0.57%; with Acinetobacter baumannii, -4.06%; in the test with Escherichia coli, -4.98%; in the test with Klebsiella pneumoniae, 22.07%; with Candida albicans it was 4.96%; in the test on Cryptococcus neoformans, 1.39%.

On to `COc1ccc2c(c1)C(=O)C1NC(=O)NC(=O)C1(Br)N2` (stereo not given), for which the Inhibition with Staphylococcus aureus was 19.24%; with Acinetobacter baumannii it was -10.78%; in the test with Escherichia coli, 15.57%; in the test on Klebsiella pneumoniae, 4.36%; in the test on Candida albicans, -1.05%; in the test with Cryptococcus neoformans it was -13.08%.

With `CC(O)(c1ccccc1)C(c1ccccc1)C1CCCCN1` (stereo not given), the Inhibition was 9.45% with Staphylococcus aureus; 13.67% in the test with Acinetobacter baumannii; -4.2% in the test with Escherichia coli; 13.38% in the test on Klebsiella pneumoniae; 7.26% in the test on Candida albicans; -3.74% in the test on Cryptococcus neoformans.

On to `Cc1n[nH]c2c([N+](=O)[O-])c(=O)[nH]c(=O)n12`, for which the Inhibition in the test on Staphylococcus aureus is 3.86%; in the test with Acinetobacter baumannii, -12.95%; with Escherichia coli it was 12.3%; in the test on Klebsiella pneumoniae, 7.43%; in the test with Candida albicans it was 0.29%; with Cryptococcus neoformans it was -13.65%.

As to `CCc1cccc2[nH]c3cc([N+](=O)[O-])ccc3c12`, the Inhibition with Staphylococcus aureus was 6.44%; in the test with Acinetobacter baumannii, 1.17%; in the test with Escherichia coli, 2.96%; in the test on Klebsiella pneumoniae, -4.47%; with Candida albicans, 9.1%; in the test on Cryptococcus neoformans, 12.93%.

Turning to `NS(=O)(=O)c1ccc(NC(=S)NC(=O)c2ccco2)cc1`, the Inhibition in the test with Staphylococcus aureus is 17.92%; in the test with Acinetobacter baumannii, 4.84%; in the test on Escherichia coli, 10.07%; in the test on Klebsiella pneumoniae, 4.06%; with Candida albicans, 1.47%; in the test with Cryptococcus neoformans, -12.16%.

In the case of `Cc1ccc2c(c1)c1ccc3c(c1n2C)C(=O)C=CC3=O`, the Inhibition in the test on Staphylococcus aureus is 2.62%; in the test on Acinetobacter baumannii, -23.42%; in the test with Escherichia coli, 6.78%; in the test with Klebsiella pneumoniae, 6.78%; in the test on Candida albicans it was 22.6%; in the test on Cryptococcus neoformans it was 22.59%.

For the molecule `ClC(Cl)(Cl)C1=Nc2c(nnn2Cc2ccccc2)CN1`, the Inhibition with Staphylococcus aureus is 1.51%; in the test on Acinetobacter baumannii, 7.83%; in the test on Escherichia coli it was 14.39%; in the test on Klebsiella pneumoniae it was 3.07%; with Candida albicans, -3.28%; in the test on Cryptococcus neoformans it was -12.54%.

On to `C#C[C@]1(O)CC[C@H]2[C@@H]3CCC4=Cc5oncc5C[C@]4(C)[C@H]3CC[C@@]21C` [DANAZOL], for which the Inhibition in the test with Staphylococcus aureus is -10.91%; in the test with Acinetobacter baumannii, 2.93%; in the test on Escherichia coli, 12.68%; in the test on Klebsiella pneumoniae, 6.03%; in the test on Candida albicans it was 0.72%; in the test with Cryptococcus neoformans, -10.04%.

Regarding `CCCCNC(=O)Nc1ccccc1CC`, the Inhibition in the test on Staphylococcus aureus was 14.67%; in the test on Acinetobacter baumannii it was 10.42%; with Escherichia coli, 0.25%; in the test on Klebsiella pneumoniae, 11.35%; in the test with Candida albicans, 3.55%; with Cryptococcus neoformans, -6.96%.

Turning to `COc1ccc(NC2=NC(C)(CO)CS2)cc1` (stereo not given), the Inhibition was 33.41% in the test with Staphylococcus aureus; -4.98% in the test with Acinetobacter baumannii; 1.2% with Escherichia coli; 15.06% in the test on Klebsiella pneumoniae; 1.85% with Candida albicans; 5.77% in the test on Cryptococcus neoformans.

Regarding `O=C1Nc2ccccc2C1(c1ccc(O)cc1)c1ccc(O)cc1` [OXYPHENISATINE], the Inhibition in the test with Staphylococcus aureus was 24.64%; in the test with Acinetobacter baumannii, -10.84%; in the test with Escherichia coli, 13.68%; in the test with Klebsiella pneumoniae, 5.85%; in the test with Candida albicans it was 2.96%; in the test with Cryptococcus neoformans, -4.24%.

Turning to `Oc1ccc(Cc2ccccc2Cl)c(O)c1`, the Inhibition in the test on Staphylococcus aureus is 14.48%; in the test on Acinetobacter baumannii, -16.11%; with Escherichia coli, 10.23%; with Klebsiella pneumoniae, 8.44%; in the test with Candida albicans it was -1.58%; in the test on Cryptococcus neoformans, -12.35%.

For `CC(=O)C1C=CC(C)(C(=O)O)C2C=C(C)C(=O)C(C)(O)C12` (stereo not given), the Inhibition with Staphylococcus aureus is 4.72%; with Acinetobacter baumannii it was 16.27%; with Escherichia coli it was 8.25%; in the test with Klebsiella pneumoniae, 21.21%; in the test with Candida albicans it was 1.75%; in the test with Cryptococcus neoformans, -4.78%.

As to `O=c1c(-c2ccc(O)cc2)coc2cc(O)cc(O)c12` [GENISTEIN], the Inhibition in the test on Staphylococcus aureus was 3.06%; with Acinetobacter baumannii, 1.42%; in the test with Escherichia coli it was 2.99%; in the test on Klebsiella pneumoniae, 22.48%; in the test with Candida albicans, 6.45%; in the test with Cryptococcus neoformans, -7.01%.

With `O=C(Oc1cccnc1O)c1cccc(Cl)c1`, the Inhibition in the test with Staphylococcus aureus was -7.64%; in the test with Acinetobacter baumannii it was 10.47%; in the test with Escherichia coli, 6.47%; in the test on Klebsiella pneumoniae it was 11.85%; in the test with Candida albicans it was 13.4%; in the test with Cryptococcus neoformans, -17.52%.

As for `CCOc1ccc(/C=C2\NC(=S)NC2=O)cc1`, the Inhibition in the test with Staphylococcus aureus is 4.57%; in the test on Acinetobacter baumannii, -5.71%; in the test on Escherichia coli, -3.24%; with Klebsiella pneumoniae, 22.87%; in the test on Candida albicans, 0.92%; in the test on Cryptococcus neoformans, -6.77%.

In the case of `COc1ccc(C(=S)N2CCN(c3ccccc3Cl)CC2)cc1OC`, the Inhibition is 21.01% with Staphylococcus aureus; 9.29% with Acinetobacter baumannii; 8.55% in the test with Escherichia coli; 6.8% with Klebsiella pneumoniae; 6.76% in the test on Candida albicans; -9.03% in the test on Cryptococcus neoformans.
